Reference: PubChem BioAssay AID652031 (The Scripps Research Institute Molecular Screening Center, 2013)
In all, about 16,000 compounds went through this assay and about 70 (0.4%) were called active. This is one part of a sample in which actives are shown more often than they occur. No stated cut-off is given here; in the data, active means inhibition above about 50%; inactive means the rest.

What follows are compounds tested against Kappa-type opioid receptor (Homo sapiens) (UniProt P41145) (assay: blocks the human kappa opioid receptor, Maybridge compounds (AID 652031)). Conditions: OPRK1 cells, antagonist mode, fluorescence readout; at 9 µM; active compounds read high.
Kappa-type opioid receptor (Homo sapiens), sequence (P41145 whole entry, looked up): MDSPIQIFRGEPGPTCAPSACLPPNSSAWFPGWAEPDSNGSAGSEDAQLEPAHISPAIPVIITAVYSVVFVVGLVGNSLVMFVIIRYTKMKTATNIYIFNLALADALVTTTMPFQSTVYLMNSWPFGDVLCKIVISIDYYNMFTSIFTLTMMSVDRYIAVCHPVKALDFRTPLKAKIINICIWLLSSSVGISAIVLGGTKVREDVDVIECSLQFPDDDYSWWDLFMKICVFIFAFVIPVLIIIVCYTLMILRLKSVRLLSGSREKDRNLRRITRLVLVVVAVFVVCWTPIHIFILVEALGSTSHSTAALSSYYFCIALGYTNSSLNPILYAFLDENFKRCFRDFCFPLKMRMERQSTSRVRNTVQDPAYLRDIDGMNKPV
For `CC(C)CCOS(=O)(=O)c1ccc2c(c1)Cc1cc(S(=O)(=O)OCCC(C)C)ccc1-2`, the inhibition was -2.5% (inactive).
With `Oc1ccc(-n2cncn2)cc1` the inhibition was -0.4% (inactive).
For `N#C/C(=C\C=C\c1ccccc1)c1nc2ccccc2[nH]1`, the inhibition was 13.4% (inactive).
In the case of `Cc1cc(-c2noc(-c3cccs3)n2)no1`, the inhibition is reported as -20.2% (inactive).
In the case of `Cc1nc(-n2cccc2)sc1C(=O)N/N=C/c1ccccc1Cl`, the inhibition is reported as 33.9% (inactive).
In the case of `N#C/C(=C\c1sccc1Oc1ccccc1)S(=O)(=O)c1ccc(C(F)(F)F)cn1`, the inhibition is reported as -9.5% (inactive).
In the case of `N#CCc1ccc(OC(=O)c2cccnc2)cc1`, the inhibition is reported as -6.4% (inactive).
In the case of `CC(C)(C)C(=O)NNC(=O)c1ccc(Oc2ccc(C3SCCS3)cc2)o1`, the inhibition is reported as 30.1% (inactive).
For `NC(N)=N/C(N)=N/c1nnc(C(F)(F)F)s1`, the inhibition was 13.1% (inactive).
`c1ccc(-n2cccc2)c(N2CCCCC2)c1` was tested, and the inhibition was -9.4% (inactive).
`COc1ccc(COCC(O)CN2CCN(c3ccc(C(F)(F)F)cn3)CC2)cc1` (stereo not drawn) was tested, and the inhibition was -10.5% (inactive).
In the case of `COC(=O)C1=C(NNc2ccccc2)CSC1`, the inhibition is reported as 8.6% (inactive).
`Cc1nc(C(F)(F)F)ccc1C(=O)NCCNc1ncccc1C(F)(F)F` was tested, and the inhibition was -36.9% (inactive).
`O=C(O)CCC(=O)Nc1ccccc1` was tested, and the inhibition was 9.6% (inactive).
`Oc1ccccc1C=NCCCN=Cc1ccccc1O` was tested, and the inhibition was -15.8% (inactive).
`O=C(CSc1nnc(-c2ccncc2)n1Cc1ccccc1)Nc1nnc(-c2ccco2)s1` was tested, and the inhibition was 2.3% (inactive).
With `O=c1c2c(nc3nc[nH]n13)CCC2` the inhibition was -20.2% (inactive).
With `CC(C)(C)C(=O)Nc1c(Br)c(C2CC2)nn1-c1ccccc1` the inhibition was 4.1% (inactive).
In the case of `CC(C)S(=O)(=O)c1cscc1N/C=C(/C#N)C(=O)C1CC1`, the inhibition is reported as 14.8% (inactive).
With `CC(C)(C)c1cc(C(=O)/C=C2/NC(=O)CS2)no1` the inhibition was 6.7% (inactive).
With `Clc1ccc(CO/N=C/c2nc3ccccc3s2)cc1` the inhibition was 16.1% (inactive).
`Cc1ccc(NC(C(=O)O)c2ccccc2)cc1` (stereo not drawn) was tested, and the inhibition was -11.7% (inactive).
With `O=C(Nc1ccccc1)N1CCN(Cc2ccccc2)CC1` the inhibition was 8.5% (inactive).
For `COC(=O)c1ccc(S(=O)(=O)N2CCN(c3ccc([N+](=O)[O-])cn3)CC2)n1C`, the inhibition was -6.6% (inactive).
In the case of `NC(=O)C1CCN(CC(O)COc2ccc(Cl)c(Cl)c2)CC1` (stereo not drawn), the inhibition is reported as -8.2% (inactive).
With `OC(CNCc1ccc2c(c1)OCO2)COc1ccccc1` (stereo not drawn) the inhibition was -20.1% (inactive).
In the case of `Cc1c(C)c(C)c(CSC(=N)CC#N)c(C)c1C`, the inhibition is reported as -7.6% (inactive).
With `CCOC(=O)Cc1nc(N)ncc1C(=O)OCC` the inhibition was 17.3% (inactive).
`COC(=O)c1cccc(CSc2ncccc2C(=O)O)c1` was tested, and the inhibition was 15.2% (inactive).
With `O=C(NCc1ccc2c(c1)OCO2)c1sccc1Br` the inhibition was -14.9% (inactive).
`CSc1sc(C(=O)Nc2cccc(Cl)c2)c(-c2cccs2)c1C#N` was tested, and the inhibition was 5.9% (inactive).
For `O=C(O)CCC(=O)Nc1ccc2c(c1)OCCCO2`, the inhibition was 8.3% (inactive).
In the case of `Cc1ccccc1C(=O)NNC(=O)c1ccccc1C1=NCCCN1`, the inhibition is reported as -4.3% (inactive).
With `O=[N+]([O-])c1ccc(CSc2nc3cc(Cl)c(F)cc3[nH]2)cc1` the inhibition was -10.8% (inactive).
With `N#Cc1cc([N+](=O)[O-])c(N2CCCC2)cc1N1CCCC1` the inhibition was -4.1% (inactive).
`N#Cc1cn(-c2cccc(C(F)(F)F)c2)c(=O)n(Cc2ccc(Cl)cc2)c1=O` was tested, and the inhibition was -10.4% (inactive).
`N/C(=N\OC(=O)c1cccc(Cl)c1)c1ccc2nonc2c1` was tested, and the inhibition was 3% (inactive).
In the case of `O=c1[nH]cc(Br)c(=O)[nH]1`, the inhibition is reported as 6.1% (inactive).
`O=c1o[nH]c(-c2ccccc2)c1N=Nc1c(F)cccc1Cl` was tested, and the inhibition was 4.9% (inactive).
`N#Cc1c(C2CCCCC2)[nH]c(=S)[nH]c1=O` was tested, and the inhibition was -2.7% (inactive).
In the case of `COC(=O)c1ccccc1N(C)C(=O)c1cc(OC)c(OC)c(OC)c1`, the inhibition is reported as 2.6% (inactive).
For `O=C(CSc1nc2ccccc2o1)N1CCC(n2cccc2)CC1`, the inhibition was 1.7% (inactive).
With `COC(=O)c1cnc(N2CCCN(C(=O)C3COc4ccccc4O3)CC2)nc1C(F)(F)F` (stereo not drawn) the inhibition was -8.4% (inactive).
`CSc1nc(-n2nc(C)cc2C)nc(-c2ccco2)c1C#N` was tested, and the inhibition was -17.5% (inactive).
With `Cc1oc(-c2ccc(Cl)cc2)cc1C(=O)O/N=C(\N)Cc1nc2cccnc2n1C1CC1` the inhibition was -10.9% (inactive).
`O=C(O)c1nccnc1C(=O)NCCSCc1c(F)cccc1Cl` was tested, and the inhibition was 2.6% (inactive).
With `Cn1cccc1CNC(=O)c1cc(F)cc2c1OCOC2` the inhibition was 11.7% (inactive).
In the case of `COC(=O)C1=C(NNc2ncc(Cl)cc2C(F)(F)F)CSC1`, the inhibition is reported as -2.3% (inactive).
In the case of `CSc1sc(C(N)=O)cc1C#N`, the inhibition is reported as 6.9% (inactive).
`O=C(NNC(=S)Nc1ccc(S(=O)(=O)N2CCCCC2)cc1)c1ccncc1` was tested, and the inhibition was 6% (inactive).
For `COC(=O)c1cc(C(N)=O)c(SC)s1`, the inhibition was 8.2% (inactive).
In the case of `Cc1ccc(C(=O)N2CCN(c3cccc4[nH]ccc34)CC2)cc1`, the inhibition is reported as 2.5% (inactive).
For `N#C/C(=C\c1cccn1S(=O)(=O)c1ccccc1)C(=O)c1ccccc1`, the inhibition was 7.4% (inactive).
`N/C(=N/OC(=O)NC(=O)c1c(Cl)cccc1Cl)c1ccc(F)cc1F` was tested, and the inhibition was -5.4% (inactive).
`CSc1nnc(-c2ccc(C(F)(F)F)cn2)o1` was tested, and the inhibition was -0.1% (inactive).
`CCOC(=O)/C(C#N)=C/NNc1c(C)csc1C(=O)OC` was tested, and the inhibition was 8.8% (inactive).
`CCO/N=C\c1nn(S(C)(=O)=O)cc1Br` was tested, and the inhibition was -12.1% (inactive).
`CCOC(=O)c1cc(C)n(-c2cccc([N+](=O)[O-])c2)c1-c1ccccc1` was tested, and the inhibition was -0.8% (inactive).
`O=C(N/N=C/c1ccc(Cl)cc1Cl)/C(=C/c1cccs1)NC(=O)c1ccccc1` was tested, and the inhibition was 11.5% (inactive).
In the case of `O=C(c1ccccc1I)c1c[nH]c2ccccc12`, the inhibition is reported as 2.4% (inactive).
`CCN(CCN1C(=O)CCC1=O)c1cccc(NC(C)=O)c1` was tested, and the inhibition was -3.7% (inactive).
For `CCOC(=O)CCSc1cc(-n2cccc2)c(Cl)cc1[N+](=O)[O-]`, the inhibition was -12.9% (inactive).
With `Nc1ccccc1SC(C[N+](=O)[O-])c1ccccc1` (stereo not drawn) the inhibition was 10.6% (inactive).
In the case of `O=C1CCCCC(=O)c2ccccc2N1`, the inhibition is reported as 7.1% (inactive).
With `N#Cc1c(-c2ccccc2)c(-c2ccccc2)n[nH]c1=O` the inhibition was 20% (inactive).
`O=S(=O)(CCSc1ccccc1NS(=O)(=O)c1cccs1)c1ccc(Cl)cc1` was tested, and the inhibition was -16.4% (inactive).
`COc1ccc(/C(C)=N/Nc2c([N+](=O)[O-])cc(C(F)(F)F)cc2[N+](=O)[O-])cc1CC#N` was tested, and the inhibition was -23.7% (inactive).
For `N/C(=N\OC(=O)CCn1cccc(C(F)(F)F)c1=O)c1ccc(OC(F)(F)F)cc1`, the inhibition was 3.1% (inactive).
In the case of `CC(N)=NCCc1ccncc1`, the inhibition is reported as -6% (inactive).
`CN(C(=O)Nc1ccc(Cl)cc1)n1cnc2ccccc2c1=O` was tested, and the inhibition was -1.9% (inactive).
In the case of `Cc1cc(C(=O)NNC(=O)c2cc(C)n(C(C)(C)C)n2)no1`, the inhibition is reported as 8.1% (inactive).
With `Cc1nc2c(ncn2-c2ccccc2)c(=O)n1NC(=O)CN1CCCC1` the inhibition was 1.8% (inactive).
With `CCc1cnc(NS(=O)(=O)c2cc(Cl)sc2Cl)nc1-c1c(F)cccc1F` the inhibition was 1.8% (inactive).
For `CN(C)c1cccc2c1c(NC(=O)Nc1ccc(OCc3ccccc3)cc1)nn2C`, the inhibition was 60.6% (active).
In the case of `N#Cc1cccnc1NNC(=O)Nc1ccc(OCc2ccccc2)cc1`, the inhibition is reported as 13.7% (inactive).
With `CCCc1nc(N)ncc1C(=O)OCC` the inhibition was -2.5% (inactive).
In the case of `O=C(O)C1CCC1C(=O)Nc1nnc(C2CC2)s1` (stereo not drawn), the inhibition is reported as 7.5% (inactive).
For `CC(=O)OCC(=O)[C@@]1(O)[C@H](C)CC2C3CCC4=CC(=O)C=CC4(C)C3=CCC21C` (stereo partly drawn), the inhibition was 0.2% (inactive).
For `Cc1cc(/C(N)=N/OC(=O)c2cccs2)c(-c2ccccc2)o1`, the inhibition was -13% (inactive).
In the case of `Cn1nc(C(C)(C)C)c(NC(=O)c2sccc2Cl)c1C(C)(C)C`, the inhibition is reported as -1.9% (inactive).
With `COc1ccc(OC(=O)/C=C/c2sc3ccccc3c2C)cc1` the inhibition was 8.8% (inactive).
In the case of `CN(n1cnc2ccccc2c1=O)S(=O)(=O)c1cc(Cl)sc1Cl`, the inhibition is reported as 4.5% (inactive).
With `O=C1C=C(NNc2ccccc2)CCC1` the inhibition was -30.2% (inactive).
In the case of `CCOC(=O)C(NC(=O)c1ccco1)(Nc1cc(C)ccn1)C(F)(F)F` (stereo not drawn), the inhibition is reported as -1.7% (inactive).
For `CC(C)c1ccc(N2C(=O)/C(=C\c3ccc(-c4ccc([N+](=O)[O-])cc4)o3)SC2=S)cc1`, the inhibition was 8.3% (inactive).
For `O=C(O)CC1(CC(=O)Nc2ccccc2-n2cccn2)CCCCC1`, the inhibition was 6.9% (inactive).
In the case of `CCCc1c(C(=O)O)cnn1-c1ccc(Cl)cc1`, the inhibition is reported as -5.5% (inactive).
`O=[N+]([O-])c1cc(C(F)(F)F)ccc1OCCO` was tested, and the inhibition was 6.7% (inactive).
For `COc1ccc(Cc2nc(C(C)(C)C)cs2)cc1`, the inhibition was 10.7% (inactive).
For `Cc1ccc(/C=c2\sc3nc4ccccc4n3c2=O)o1`, the inhibition was 53.6% (active).
`CC(OC(=O)c1cccc(Cl)c1)c1ccc[n+](C)c1` (stereo not drawn) was tested, and the inhibition was 1.5% (inactive).
In the case of `O=[N+]([O-])c1ccc(CSc2nnc(-c3ccncc3)o2)cc1`, the inhibition is reported as -7.8% (inactive).
`COC(C)(OC)c1ccc(C#N)c(=S)[nH]1` was tested, and the inhibition was -2.3% (inactive).
With `Cn1cnc(S(=O)(=O)Nc2ccc3[nH]ccc3c2)c1` the inhibition was -0.5% (inactive).
`O=C(CSc1nnc(-c2ccncc2)o1)N1CCc2ccccc21` was tested, and the inhibition was -5.6% (inactive).
For `O=C(N/N=C/c1cccs1)C(=O)Nc1ccc(Cl)c(Cl)c1`, the inhibition was -4.8% (inactive).
For `O=C(NCc1ccc(F)cc1F)c1cc(C(F)(F)F)cc(C(F)(F)F)c1`, the inhibition was 2.1% (inactive).
`O=C(CN1CCOCC1)NNC(=O)c1cccs1` was tested, and the inhibition was 9.5% (inactive).
With `CCOC(=O)/C(C#N)=C/c1ccc(-c2nccs2)cc1C(C)(C)C` the inhibition was -2.8% (inactive).
With `N#Cc1ccc(OS(=O)(=O)c2cc(C(F)(F)F)cc(C(F)(F)F)c2)cc1` the inhibition was -5.9% (inactive).
For `CC(CC(=O)O)Oc1ccc(Cl)cc1[N+](=O)[O-]` (stereo not drawn), the inhibition was -0.1% (inactive).
In the case of `O=S(=O)(c1ccc(Cl)s1)N1CCN(c2ccccc2)CC1`, the inhibition is reported as -14.3% (inactive).
In the case of `FC(F)(F)c1ccc(/C=N/Nc2nccc(C(F)(F)F)n2)cc1`, the inhibition is reported as 6.7% (inactive).
